Compound activity from PubChem.
An excerpt weighted towards active compounds, which were near 2.4% of everything screened.
POLI inh: DNA polymerase iota (human) inhibition | hit rate 1% among 390,000 | Potency, µM (top dose mostly 115 µM), hits mostly inhibitors | Q9UNA4 | Pol iota fluorescent replication assay, 10 min
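Pol iota at 10 nM preincubated 15 min with compounds at room temperature; reaction started with fluorescent substrate, 50 nM final. Fluorescence read kinetically at 0 and 10 min; buffer-only wells as negative control.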
TDP1 block: blocks human tyrosyl-DNA phosphodiesterase 1 | hit rate 0.28% among 350,000 | Q9NUW8 | Potency, µM (titrated, usually from 130 µM), actives largely listed as inhibitors | recombinant TDP1, AlphaScreen DNA substrate cleavage; also: nearly all actives have a fitted effect of over 40% in size
Target sequence (Q9NUW8 whole entry, looked up): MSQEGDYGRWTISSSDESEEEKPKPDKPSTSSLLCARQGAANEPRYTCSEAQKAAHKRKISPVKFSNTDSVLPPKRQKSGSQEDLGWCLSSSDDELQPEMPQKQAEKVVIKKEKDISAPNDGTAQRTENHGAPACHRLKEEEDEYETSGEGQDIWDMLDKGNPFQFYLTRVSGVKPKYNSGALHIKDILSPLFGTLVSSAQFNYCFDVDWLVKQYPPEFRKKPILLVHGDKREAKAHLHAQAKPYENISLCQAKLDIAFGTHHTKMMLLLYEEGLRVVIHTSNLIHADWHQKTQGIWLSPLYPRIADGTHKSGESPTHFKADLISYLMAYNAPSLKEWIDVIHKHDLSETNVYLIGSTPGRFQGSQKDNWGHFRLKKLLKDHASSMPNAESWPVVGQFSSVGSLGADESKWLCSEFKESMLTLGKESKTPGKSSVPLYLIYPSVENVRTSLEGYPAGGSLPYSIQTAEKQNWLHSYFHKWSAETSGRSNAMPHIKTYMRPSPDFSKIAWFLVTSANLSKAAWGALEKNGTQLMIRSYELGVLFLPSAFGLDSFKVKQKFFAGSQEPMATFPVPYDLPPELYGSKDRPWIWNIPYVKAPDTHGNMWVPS
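E. coli-derived human Tdp1, 1 nM final. Cpd preinc 15 min RT; substrate 15 nM final, 5 min RT; AS bead mix 10 ug/ml final, 10 min RT. Signal loss = tyrosine-FITC cleavage. No-enzyme wells = max signal.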
POLH inh: blocks human DNA polymerase eta activity | Q9Y253 | recombinant Pol eta, fluorescent DNA replication assay | Potency, µM (series often up to 114 µM), usual class: inhibitors | hit rate 1.2% among 390,000 | AID 588591
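Pol eta (10 nM) was preincubated with compounds for 15 min at room temperature, after which fluorescent replication substrate (50 nM final) was added to start the reaction. Fluorescence was read kinetically at 0 and 10 min.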
Pol beta inh: blocks human DNA polymerase beta activity; Pol beta primer extension/strand displacement, fluorescence kinetic; Potency, µM (doses to about 114 µM), usual class: inhibitors; hit rate 1.3% among 340,000; AID 485314
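Enzyme-only controls used 10 nM Pol beta; buffer lacking enzyme served as negative control. Compound preincubated 15 min, then 50 nM substrate added; 0 and 10 min reads at room temperature.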
Pol kappa inh: inhibitors of human DNA polymerase kappa; Potency, µM (top dose mostly 107 µM), actives largely listed as inhibitors; Q9UBT6; hit rate 0.53% among 400,000; purified Pol kappa, fluorescent DNA synthesis assay, 10 min; AID 588579
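Here, compound and 10 nM enzyme are combined for 15 min at room temperature; adding 50 nM substrate (final) starts DNA synthesis, tracked by fluorescence at 0 and 10 min against buffer-only wells.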
Of the large screens only hits and unclear results are named; the others gave an inactive call; ! = a repeat was not active. Calls follow the shape of the dose curve; as a rule, active = well fitted curve in the direction sought with a large enough effect; inconclusive = small, poorly fitted or top-dose-only effect, or another doubt; inactive = no such curve, though single readings can be large; an effect the other way counts as inactive or inconclusive.

Cc1ccc(S(=O)(=O)Nc2cccc(-c3ccc(N4CCCC4)nn3)c2)c(C)c1	none
O=C(COc1ccccc1)Nc1sc2c(c1C(=O)NCc1cccnc1)CCCC2	POLI inh inconclusive, POLH inh inconclusive, Pol beta inh 35µM
Cc1ccc(S(=O)(=O)c2c(Nc3cc(F)ccc3F)sc(C(=O)c3ccc(F)cc3)c2N)cc1	none
O=C(Nc1ccc2c(c1)OCO2)c1cccc2c1C(=O)N(Cc1cccnc1)C2	POLI inh inconclusive, POLH inh inconclusive, Pol beta inh 40µM (no result: TDP1 block)
CCCCCCCCCCCCCCCC(=O)NC(C)C(=O)O (centres undefined)	none (no result: POLI inh, POLH inh, Pol beta inh, Pol kappa inh)
CCCCC[C@H](O)/C=C/C1=C(CCCCCCC(=O)O)C(=O)CC1	POLI inh 44.7µM, POLH inh 25.1µM, Pol beta inh inconclusive, Pol kappa inh 50.1µM!
COC(=O)CSc1nc(-c2ccccc2)cc(-c2ccco2)c1C#N	Pol beta inh 28µM
COc1ccc2nc(C)cc(Nc3ccc(Cl)c(Cl)c3)c2c1	none
Cc1cc(C)c(NC(=O)CN(c2ccccc2)S(=O)(=O)N(C)C)c(C)c1	POLI inh 89µM, POLH inh inconclusive, Pol beta inh 35µM, Pol kappa inh inconclusive
CC(C)(C)OC(=O)NCc1nnc(-c2cc3ccccc3[nH]2)s1	none (no result: POLI inh, POLH inh, Pol beta inh, Pol kappa inh)
Cc1c(P(=S)(c2ccccc2)c2ccccc2)c2ccccc2n1C(=O)NCc1ccccc1	none (no result: POLI inh, POLH inh, Pol beta inh, Pol kappa inh)
CNc1cccc(S(=O)(=O)N2CCN(S(=O)(=O)c3ccc4c(c3)OCCO4)CC2)c1	none (no result: POLI inh, POLH inh, Pol beta inh, Pol kappa inh)
CC(=O)[C@@H]1[C@@H]2C(=O)N(Cc3ccccc3)C(=O)[C@@H]2C2c3ccccc3C=CN21 (some centres undefined)	POLI inh inconclusive, POLH inh inconclusive
Cn1c2ccccc2n2c(=O)cc(-c3ccccc3)c(C#N)c12	Pol beta inh 44.7µM
Cc1cc(C)cc(NC(=O)Cn2nnc(C(=O)NCc3ccccc3Cl)c2N)c1	POLI inh inconclusive
O=C(O)C1CC(c2ccc(F)cc2)=NO1 (centres undefined)	Pol beta inh 7.9µM
CCN(CC)/[N+]([O-])=N/OCOC(=O)C(C)c1ccc(CC(C)C)cc1 (centres undefined)	none (no result: TDP1 block, POLH inh, Pol beta inh)
Cc1cn(C)c(CC(=O)N2CCN(c3cccc(C(F)(F)F)c3)CC2)c1C(=O)O	POLI inh 89.1µM
COc1cc(SC#N)ccc1N=Cc1c(C)[nH]n(-c2cccc3ccccc23)c1=O	POLI inh 12.6µM
COc1ccc2[nH]c(C(=O)N/N=C/c3ccc(OC)c(O)c3)cc2c1	POLH inh inconclusive, Pol beta inh 28µM, Pol kappa inh inconclusive (no result: TDP1 block)
COc1ccc(-n2nc3cc(C)c(N)c(Br)c3n2)cc1	POLI inh 25µM
O=C1C(=O)c2ncccc2-c2cccnc21	Pol kappa inh 8.9µM (no result: POLI inh, TDP1 block, POLH inh, Pol beta inh)
COc1cc(C2C(C#N)=C(N)Oc3n[nH]c(C)c32)cc2c1OCO2 (centres undefined)	POLI inh inconclusive, POLH inh 16µM, Pol beta inh inconclusive, Pol kappa inh inconclusive
CC(C)C[C@H](N)C(=O)N[C@H](C(=O)N[C@H](C(=O)N[C@@H](Cc1ccc(O)cc1)C(=O)N1CCC[C@H]1C(=O)N[C@@H](Cc1c[nH]c2ccccc12)C(=O)N[C@H](C(=O)N[C@@H](CCC(N)=O)C(=O)N[C@@H](CCCN=C(N)N)C(=O)O)[C@@H](C)O)C(C)C)C(C)C	none (no result: POLI inh, POLH inh, Pol beta inh)
CCOc1ccc(NC(=O)CN(C)C(=O)c2csc3c2CCCC3)cc1OCC	none (no result: Pol beta inh)
CCOC(=O)CSc1nc(=O)n2ccc(C)cc2n1	none
COc1cccc(NC(=O)c2oc3ccccc3c2NC(=O)c2ccc(C(F)(F)F)cc2)c1	none
Cc1ccc(S(=O)(=O)/N=C2\C=C(NS(=O)(=O)c3ccccc3)C(=O)c3ccccc32)cc1	POLI inh inconclusive, POLH inh inconclusive (no result: TDP1 block, Pol beta inh)
CC(=O)NCc1ccc(C(=O)CSc2nnc(-c3ccncc3)n2Cc2ccccc2)o1	POLI inh 22µM, POLH inh 20µM, Pol beta inh 20µM, Pol kappa inh 79µM (no result: TDP1 block)
Cc1ccc2c(CC(=O)OCc3cc(=O)n4c(n3)sc3ccccc34)coc2c1	POLI inh inconclusive, TDP1 block 25µM, POLH inh 10µM, Pol beta inh 10µM, Pol kappa inh inconclusive
COc1ccccc1N1CCN(c2nc3ccccc3n3cnnc23)CC1	POLH inh inconclusive
O=C1c2ccccc2C(=O)N1c1ccncc1	none (no result: POLI inh, POLH inh, Pol beta inh, Pol kappa inh)
O=C(CSc1oc(-c2ccccc2)nc1S(=O)(=O)c1ccc(Cl)cc1)c1ccccc1	none
CCN(CC)C(=O)Cn1cc(SCC(=O)Nc2ccccc2C)c2ccccc21	none
COc1cccc(C(=O)N/N=C(\C)c2ccc(NC(=O)Cc3ccccc3)cc2)c1OC	none
CC1=CC(=O)C(C(C)C)=C/C1=C(\c1cc(C(C)C)c(OP(=O)(O)O)cc1C)c1ccccc1C(=O)O	POLH inh 79µM, Pol beta inh 50µM (no result: TDP1 block)
COc1ccc(CNc2ncnc3nc[nH]c23)cc1	POLI inh inconclusive (no result: POLH inh, Pol beta inh)
O=C(Nc1ccc(N2CCN(C(=O)c3ccccc3)CC2)cc1)c1ccc([N+](=O)[O-])o1	POLI inh inconclusive, POLH inh inconclusive, Pol beta inh 25.1µM
CCCc1cc(C(=O)N2CCN(C(c3ccccc3)c3ccccc3)CC2)no1	POLI inh inconclusive, POLH inh inconclusive, Pol kappa inh 89µM
CCCN1CCN(CCNC(=O)Nc2cc(Cl)c(OC)cc2OC)CC1	none
Nc1ccc(-c2nc3ccc(N)cc3s2)cc1	none (no result: TDP1 block)
Cc1cccc(N2CCN(C(=O)c3cccn3-c3nnc(N4CCCCC4)s3)CC2)c1C	none
O=C(/C=C/c1ccco1)NC(=S)Nc1ccc(Cl)cn1	POLI inh inconclusive, POLH inh inconclusive, Pol beta inh 35µM
COc1cccc(C2c3c(ncn(-c4ccc(C#N)cc4)c3=N)Oc3ccc4ccccc4c32)c1 (centres undefined)	none (no result: POLI inh, POLH inh, Pol beta inh, Pol kappa inh)
CN(CC(=O)Nc1cccc(F)c1)C(=O)c1ccc(OCc2cn3ccccc3n2)cc1	POLI inh 44.7µM (no result: Pol beta inh)
COc1ccc(/C=C/c2ccc3ccccc3n2)cc1OC	none (no result: TDP1 block, POLH inh, Pol beta inh)
C/C(=N\NC(=O)c1cccc(N/N=C(\C)c2ccco2)c1)c1ccco1	POLI inh 44.7µM, POLH inh 22.4µM, Pol kappa inh 89.1µM
NS(=O)(=O)c1ccc(-c2ccc(/C=C3\SC(=S)N(C4CCS(=O)(=O)C4)C3=O)o2)cc1 (centres undefined)	none
CS(=O)(=O)N1N=C(c2ccccc2)CC1c1ccc2c(c1)OCO2 (centres undefined)	POLH inh 32µM, Pol beta inh inconclusive
O=C(CN1C(=O)NC2(CCCCC2)C1=O)Nc1cccc(Cl)c1Cl	none (no result: Pol beta inh)
Cc1ccccc1C(=O)N1CCN(c2ccc(NC(=O)c3ccc([N+](=O)[O-])o3)cc2)CC1	none
CC(=O)c1ccc(CCCCCCCCCC(=O)O)s1	POLH inh inconclusive
O=C1CCCC(=NNC(=O)c2cc3ccccc3cc2O)C1	POLI inh 79µM (no result: Pol beta inh)
NC(=O)c1ccc2nc(NC(=O)c3ccc(N)cc3)sc2c1	TDP1 block 79µM
COc1ccc(CNC(=O)C2CCN(S(=O)(=O)c3ccc4nc5c(c(C(=O)O)c4c3)CC(C)CC5)CC2)cc1 (centres undefined)	POLI inh 89µM, POLH inh inconclusive, Pol beta inh inconclusive
COc1cc(/C=C/c2nc3ccccc3s2)cc(OC)c1O	POLH inh inconclusive, Pol beta inh 22µM
Cc1ccc(CN2[C@H](C)[C@H](c3ccccc3)OCCS2(=O)=O)cc1	none (no result: TDP1 block, POLH inh, Pol beta inh)
